# High-throughput results as filed in PubChem.
# DAX1 inh-1: DAX1 (NR0B1) inhibition, primary screen; HEK293T StAR-luciferase reporter, SF-1/DAX-1 repression relief; inhibition, % at 6.8 µM; actives 1.1% (n = 370,000);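 active = inhibition above the mean over all tested compounds plus 3 SD, cut at about 3.6% in these data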;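 note: 0% = DAX-1 cells with DMSO and 100% = cells lacking DAX-1 with DMSO; higher inhibition means more luminescence from relief of DAX-1 repression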
# SMARCA2 activ: increases SMARCA2 function in MMTV reporter cells | MG213 cells, MMTV-luciferase reporter, dexamethasone, overnight | activation, % at 9.1 µM | AID 652017 | actives 1% (n = 370,000); in the data active = activation above about 7.8%;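 note: 0% = vehicle wells and 100% = reference activator wells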
# hcDAF12 agonist: activates DAF-12 receptor from parasite H. contortus. actives 1.4% (n = 370,000). activation, % at 6.8 µM. HEK293 hcDAF-12 lit1-tk-luc reporter, luminescence; 0% DMSO, 100% Δ7-dafachronic acid. AID 652067;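 active = activation above the mean of all tested compounds plus 3 SD, cut at about 5.5% in these data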;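 note: 100% = response to 3 µM Δ7-dafachronic acid high control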
# ssDAF12 agonist: S. stercoralis DAF-12 activation, primary screen; actives 1% (n = 370,000); HEK293 ssDAF-12/GRIP1 lit1-tk-luc reporter, luminescence; % of 3 µM dafachronic acid response; AID 652126; activation, % at 6.8 µM;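 active = activation above the mean over all tested compounds plus 3 SD, cut at about 0.9% in these data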;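 note: 0% = DMSO-only wells and 100% = 3 µM delta7-dafachronic acid wells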
# DAX1 inh-2: inhibits human nuclear receptor DAX1 | P51843 | HEK293 Gal4-DAX1 luciferase reporter, luminescence | inhibition, % at 6.75 µM | actives 0.99% (n = 340,000) | AID 504766;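 active = inhibition above the mean over all tested compounds plus 3 SD, cut at about 4.2% in these data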;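 note: 0% = DAX1-transfected cells with DMSO and 100% = empty-vector control cells with DMSO; inhibition shows as a rise in luminescence from relieved DAX1 repression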
# Target sequence (P51843 207-470 limits assumed): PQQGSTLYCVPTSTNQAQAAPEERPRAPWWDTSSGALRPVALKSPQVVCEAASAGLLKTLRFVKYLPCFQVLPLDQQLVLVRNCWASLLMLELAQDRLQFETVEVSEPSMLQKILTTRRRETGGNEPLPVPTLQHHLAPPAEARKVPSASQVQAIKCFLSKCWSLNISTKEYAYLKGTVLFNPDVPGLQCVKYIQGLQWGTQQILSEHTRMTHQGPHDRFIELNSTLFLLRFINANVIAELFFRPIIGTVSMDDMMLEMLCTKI
# hgDAF-12 ag: hgDAF-12 agonism, primary luciferase screen | HEK293 GAL4-hgDAF12 UAS-luciferase reporter, agonist luminescence; normalized to butyrate control | AID 687014 | actives 1.8% (n = 370,000) | activation, % at 6.8 µM;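 active = activation above a cutoff set at the mean of all screened compounds plus 3 SD, cut at about 10% in these data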;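 note: 0% = DMSO wells and 100% = sodium butyrate wells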
# LXR ag: counter-screen for hcDAF-12 agonists: agonists of human LXR-beta. 3,400 tested, under 10 active. shares compounds with hcDAF12 agonist. activation, % at 6.8 µM. AID 743027. HEK293 Gal4-LXR tk-luc reporter, luminescence, 24 h; normalized: DMSO 0%, positive control 100%;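 active = mean percent activation of the reporter above a cutoff set as the average over tested compounds plus their standard deviation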
# hcDAF12 conf: confirmation of H. contortus DAF-12 agonists; activation, % at 6.8 µM; AID 743032; actives 61% (n = 3,400); HEK293 hcDAF-12 lit1-tk-luc reporter, luminescence; % of Δ7-dafachronic acid response; shares compounds with hcDAF12 agonist;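 active = mean activation across triplicate tests above the threshold derived from the earlier primary screen, cut at about 5.5% in these data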;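 note: 0% = DMSO only wells and 100% = 3 µM Δ7-dafachronic acid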
# hgDAF12 ag: hgDAF-12 agonism, confirmation assay | shares compounds with hgDAF-12 ag | HEK293 GAL4-hgDAF12 luciferase reporter, agonist mode; percent of butyrate response | activation, % at 6.8 µM | actives 80% (n = 3,300) | AID 743050;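 active = mean activation over triplicate wells above the hit cutoff derived from the earlier primary screen, cut at about 11% in these data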;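 note: 0% = DMSO low control and 100% = 2 mM sodium butyrate high control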
# LXR ag 2: counter-screen for DAF-12 agonists: agonists of human LXR-beta. shares compounds with hgDAF-12 ag. HEK293 Gal4-LXR luciferase reporter, 24 h. activation, % at 6.8 µM. 3,300 tested, under 10 active. AID 743051;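 active = mean activation of the triplicate above a set limit carried over from the primary screen, none filed active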
# Active calls of the source: *; x = no result shown. Sampled rows, rich in hits. Any-hit rate of the full collection: about 4.8%.
SMILES,DAX1 inh-1,SMARCA2 activ,hcDAF12 agonist,ssDAF12 agonist,DAX1 inh-2,hgDAF-12 ag,LXR ag,hcDAF12 conf,hgDAF12 ag,LXR ag 2
O=c1cc(-c2ccco2)oc2ccc(Cl)cc12,0,2,-1,-1,0,0,x,x,x,x
O=C1CN(C(=O)COC(=O)COc2ccc3c(c2)CCC3)c2ccccc2N1,-2,-3,-1,-1,-2,0,x,x,x,x
Cc1cccc(/C=C(\C(=O)C(=O)O)c2ccc3ccccc3n2)c1,3,2,11*,1.8*,1,21*,0,8.1*,14*,0
COCC(C)N1CCC(Oc2ccc(C(=O)NCc3ccccn3)cc2)CC1 (stereo not given),-2,-1,0,-1,1,-1,x,x,x,x
CCc1ccc(OCC(=O)NCCc2ccc3c(c2)OCCO3)cc1,-1,0,3,-1,1,1,x,x,x,x
COc1cccc(-c2nc(-c3ccc(Br)o3)no2)c1,4.4*,7,7.6*,2.0*,5.4*,31*,1,12*,23*,1
COc1ccc2c(c1)CCc1c-2n[nH]c1C(=O)NCCC(C)C,4.0*,1,6.8*,0,2,15*,1,4,17*,1
CCN(CC)S(=O)(=O)c1ccc(C(=O)OCC(=O)Nc2sc3c(c2C#N)CCCCC3)cc1,1,-3,4,0,0,1,x,x,x,x
COc1ccc(/C=C/C(=O)OCC(=O)Nc2ccc(Cl)cc2F)cc1S(=O)(=O)N1CCOCC1,0,-3,1,-1,0,1,x,x,x,x
Cn1c(O)c(N=NC(=O)c2ccccc2O)c2ccccc21,3,4,11*,1.6*,1,22*,1,13*,17*,1
O=C(c1cc(-c2ccc(O)cc2)on1)N1CCCCCC1,2,1,6.8*,0,5.1*,14*,1,3,17*,1
Oc1ccc(-c2cnc3ccccc3n2)cc1,2,4,4,-1,3,15*,x,x,20*,1
Cc1cc2ncc(-c3ccccc3)nc2cc1C,3,2,14*,1.7*,5.0*,19*,2,11*,23*,1
COc1ccc(C(=O)Nc2ccc3ccccc3c2)c(OC)c1,3,5,16*,3.7*,5.8*,15*,2,15*,26*,1
CCOC(=O)C1=C(O)/C(=C/N(C)C)N=C1C,0,0,0,-1,1,-1,x,x,x,x
COc1cccc(C(=O)NC(=S)Nc2ccc(N3CCCC3)cc2)c1,-1,-2,1,-1,1,3,x,x,x,x
Cc1csc(NC(=O)c2ccc3ccccc3n2)n1,3,7,21*,4.1*,1,18*,2,16*,26*,1
Cc1cc2c(cc1C)N(C(=O)CCl)CCN2C(=O)CCl,-2,-1,0,-1,0,-3,x,x,x,x
Nc1ccc2cc3[nH]c4cc(N)ccc4c3nc2c1,-2,-3,19*,3.0*,-1,35*,3.5*,15*,20*,1
O=C(Nc1nccs1)c1ccc2ccccc2n1,2,2,18*,3.6*,1,18*,2,16*,23*,1
Cc1cc2nn(-c3ccc(F)cc3)nc2cc1N,4.0*,0,14*,1.4*,3,18*,2,16*,24*,1
O=[N+]([O-])c1cc([N+](=O)[O-])c2nonc2c1Nc1ccc(O)cc1,0,0,2,-1,1,0,x,x,x,x
O=C(C1CCCN(C2CC(=O)N(c3ccc(Cl)cc3)C2=O)C1)N1CCCC1 (stereo not given),1,-2,-2,-1,0,-1,x,x,x,x
COc1ccc(-c2csc(Nc3ncccc3C)n2)cc1,2,1,7.5*,1,3,17*,1,5,17*,1
Cc1cccc(CSc2cn(CC(=O)N3CCOCC3)c3ccccc23)c1,1,2,4,0,5.2*,14*,x,x,13*,0
SMILES,DAX1 inh-1,SMARCA2 activ,hcDAF12 agonist,ssDAF12 agonist,DAX1 inh-2,hgDAF-12 ag,LXR ag,hcDAF12 conf,hgDAF12 ag,LXR ag 2
COc1cc(SC)ccc1C(=O)Nc1ccon1,0,2,4,-1,0,6,x,x,x,x
O=C(CSc1ccccn1)Nc1ccc2c(c1)OCO2,-1,2,3,-2,x,8,x,x,x,x
O=[N+]([O-])c1ccccc1-c1nc(-c2ccc(Br)o2)no1,4.5*,5,15*,2.8*,3,21*,1,8.6*,18*,1
O=[N+]([O-])c1ccc(-c2nc3ccc([N+](=O)[O-])cc3[nH]2)cc1,1,1,-1,-1,1,1,x,x,x,x
O=C1CCCN1CN(C(=O)c1ccc2c(c1)OCO2)c1ccc(F)cc1,0,1,-1,-1,0,0,x,x,x,x
Cc1ccnc(N/C=C/C(=O)c2ccc(Br)cc2)c1,3,5,9.0*,0,0,18*,2,7.2*,21*,1
CC(=O)c1ccc(NCC2COc3ccccc3O2)c([N+](=O)[O-])c1 (stereo not given),3,3,11*,1.4*,3,23*,1,9.0*,15*,1
Cc1ccc(CNc2nc3ccccc3n2C)cc1,3,6,16*,3.6*,3,21*,2,16*,20*,1
Cc1nnc(SCCN2CCOCC2)n1-c1cccc(Cl)c1,-1,3,-1,-1,-1,4,x,x,x,x
O=C(Nc1nc2ccccc2[nH]1)c1ccccc1OC(F)F,3,4,13*,1,-2,14*,2,14*,14*,1
O=C(Oc1ccc(/C=N/NC(=O)c2ccccn2)cc1)c1ccc(Br)cc1,1,2,-1,-1,2,3,x,x,x,x
CCN(CC)CCOC(=O)c1ccc(NC(=O)/C=C/c2cccs2)cc1,0,-2,1,-2,0,-1,x,x,x,x
